Source: PubChem BioAssay (NCATS)
Results filed as inconclusive are left out. The source made the active and inactive calls. Unless noted, the call rests on the fitted dose curve; in most records, active means well fitted curve in either direction with a large enough effect (not every such curve was filed as active); inconclusive means small, poorly fitted or top-dose-only effect, or another doubt; inactive means flat fitted curve, though single readings scatter.

Assays:
[1] = target: Lysosomal acid glucosylceramidase (Homo sapiens) (UniProt P04062); test: Glucocerebrosidase-p2 (AID 348; in the data active means potency below about 10 µM; further: potency means the concentration at half of the fitted maximal effect); settings: purified GBA, blue fluorogenic substrate, 40 min
Outline: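 Normal human glucocerebrosidase (0.2 nM) with blue fluorogenic substrate (80 uM final) in citrate/phosphate pH 5.9 with 10mM sodium taurocholate, 0.01% tween-20; 40 min RT, NaOH/glycine stop; fluorescence Ex 365/Em 440; AC50 from a titration from 0.6 nM upwards.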

[2] = AP1 Signaling Pathway (AID 357); settings: ME-180 AP-1-bla reporter, EGF-induced, beta-lactamase ratio, 5 h; at 7.69 µM (top of the series) unless noted;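 further: ME-180 reporter cells stimulated with EGF at its EC50 level; on the % scale 0 is the no-effect control and ±100 the full control effect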
Outline: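 In this screen, ME-180 cells in Opti-MEM with 0.5% dialyzed FBS received EC50 EGF and compound titrations for 5 h. AP-1 reporter beta-lactamase was detected via CCF4 ratio, giving AC50 for positive and negative modulators.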

[3] = target: Cytochrome P450 1A2 (Homo sapiens) (UniProt P05177); test: p450-cyp1a2 (AID 410; calls by dose curve; further: potency means the concentration at half of the fitted maximal effect;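 on activity change, negative = inhibition: -100% = full effect of reference inhibitor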); settings: recombinant CYP1A2, luciferin-ME demethylation, luminescence; series mostly up to 57 µM
Outline: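 Luminescent demethylation readout: Luciferin-ME (100uM, equal to Km) turned over by 20nM CYP1A2 for 60 min at room temperature after NADPH regeneration addition, following 10 min compound preincubation. Normalization used 57 uM furafylline as full inhibition.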

[4] = NFAT Signaling Pathway (AID 444); settings: Jurkat NFAT-bla M1, carbachol, beta-lactamase ratio, 5 h; at 7.69 µM (top of the series) unless noted;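 further: carbachol stimulus at about its EC50 of 1 µM final; on the % scale 0 is the no-effect control and ±100 the full control effect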
Outline: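 Read-out: CCF4 FRET ratio (460 nm/530 nm) after 1 h RT dye loading, used for %activity and AC50 from titration series. Cells: Jurkat NFAT-β-lactamase/M1 line, treated with compound plus 1 uM carbachol for 5 h, 37 °C.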

[5] = Stat Signaling Pathway (AID 446); settings: ME-180 SIE beta-lactamase reporter, IL-6 stimulated, 5 h; at 7.69 µM (top of the series) unless noted;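 further: ME-180 cervical cancer cells given 40 pM IL-6 alongside compound; SIE-controlled beta-lactamase reporter measured as 460/530 nm FRET emission ratio; on the % scale 0 is the no-effect control and ±100 the full control effect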
Outline: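 Compound effects on IL-6-induced STAT reporter activity were measured in ME-180 cells. After overnight culture, cells were co-treated with 40 pM IL-6 for 5 hrs before beta-lactamase substrate loading at room temperature.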

[6] = target: Glucocorticoid receptor (Homo sapiens) (UniProt P04150); test: GR-EFC Redistribution (AID 451; calls by dose curve; further: potency means the concentration at half of the fitted maximal effect); settings: CHO-K1 GR-EFC translocation, beta-gal luminescence, 2 h
Outline: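 Translocation of GR-ED fusion to nuclear EA restores b-gal, read by luminescence after 1 h room-temperature detection. Engineered CHO-K1 biosensor cells, 1,000/well, exposed 2 h at 37 C to titrations up to 46 uM final.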

[7] = target: Mitogen-activated protein kinase 10 (Mus musculus) (UniProt Q61831); test: JNK3 AlphaScreen Assay (AID 530); settings: JNK3 lysate, c-Jun phosphorylation; series mostly up to 57.1 µM;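 further: kinase came from lysate of stimulated human HepG2 cells; signal reports phosphorylation of biotinylated GST-cJun 1-79 at Ser73 with 10 µM ATP; on the % scale 0 is the no-effect control and ±100 the full control effect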
Outline: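 qHTS titrations with 15 min compound pre-incubation before adding ATP (10 uM final). Read-out: AlphaScreen of Ser73-phosphorylated biotin-GST-cJun using HepG2 lysate JNK3 activated by IL-1β and TNFα.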

[8] = target: 3',5'-cyclic-AMP phosphodiesterase 4B (Homo sapiens) (UniProt Q07343); test: qHTS Assay for Inhibitors of PDE-IV (AID 607; active means well fitted activation curve with a large enough effect in the main read-out, with a control signal flat, not every such curve was filed as active; further: % of control where 0% means no effect); settings: HEK293 ACTOne CNG channel cells, membrane potential fluorescence; series mostly up to 22.9 µM
Outline: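 ACTOne HEK293 cells carry a modified cAMP-gated CNG channel and express endogenous PDE4; plated 1000 cells/well, compounds up to 22.9 uM final. Membrane-potential dye fluorescence (ex 535/em 590) was read; parental cells received 10 uM forskolin + 100 uM RO 20-1724.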

[9] = target: Cytochrome P450 3A4 (Homo sapiens) (UniProt P08684); test: qHTS Assay for Activators of Cytochrome P450 3A4 (AID 885; active means well fitted curve in the direction sought with a large enough effect; an effect the other way counts as inactive or inconclusive; further: nearly all actives have a fitted effect of over 65% in size; further: potency means the concentration at half of the fitted maximal effect); settings: recombinant CYP3A4, Luciferin-PPXE luminescence, 60 min; series mostly up to 57.1 µM
Outline: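 CYP3A4 activity: Luciferin-PPXE O-dealkylation, 25uM substrate, 200mM KPO4, RT throughout. Read-out is luciferase luminescence; higher values reflect activation.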

[10] = qHTS Assay for Lipid Storage Modulators (AID 1519; calls by dose curve); settings: Drosophila S3 cells, BODIPY lipid droplet/cell ratio, laser cytometry, cells loaded with oleic acid; for activity change, negative = inhibition: at 57.5 µM (top of the series)
Outline: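 Cells seeded at 5,000 per well were treated with compounds over a concentration series and loaded with oleic acid (400 uM, as added). Lipid droplet fluorescence (488 nm excitation, 500-530 nm channel) was read by laser-scanning cytometry and normalized to 20 uM Triacsin C.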

[11] = Primary qHTS for small molecule stabilizers of the endoplasmic reticulum resident proteome: Secreted ER Calcium Modulated Protein (SERCaMP) assay (AID 1508630; active means well fitted curve in the direction sought with a large enough effect; an effect the other way counts as inactive or inconclusive; further: on the % scale 0 is the no-effect control and ±100 the full control effect); settings: SH-SY5Y GLuc-SERCaMP (Gaussia luciferase released on ER calcium loss) secretion, thapsigargin, luminescence; series mostly up to 38.4 µM
Outline: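 The SH-SY5Y reporter protocol was run at 3 concentrations up to 38.3 uM (primary) or 11 concentrations (follow-up): 16 h compound, 100 nM thapsigargin for 4 h, then extracellular luciferase luminescence.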

[12] = target: Cytochrome P450 3A4 (Homo sapiens) (UniProt P08684); test: qHTS Assay for Inhibitors and Substrates of Cytochrome P450 3A4 (AID 884; active means well fitted curve in the direction sought with a large enough effect; an effect the other way counts as inactive or inconclusive; further: nearly all actives have a fitted effect of over 50% in size; further: potency means the concentration at half of the fitted maximal effect); settings: recombinant CYP3A4, Luciferin-PPXE luminescence; series mostly up to 57.1 µM
Outline: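 Luminescent readout of luciferin produced by CYP3A4 (20 nM) dealkylation of Luciferin-PPXE, 25 uM (its KM). NADPH-driven reaction ran 60 min at RT after 10 min compound preincubation; data scaled to 57 uM ketoconazole as 100% inhibition.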

[13] = qHTS Assay for Identification of Small Molecule Agonists for Hypoxia Response Element Signaling Pathway (AID 914; active means well fitted activation curve with a large enough effect in the signal ratio, with a control signal flat, not every such curve was filed as active; the % refers to the signal ratio; further: % of control where 0% means no effect); settings: ME-180 (cervical carcinoma) HRE-bla reporter, beta-lactamase ratio, CoCl2, 17 h; activation: stronger effect = higher value
Outline: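 AC50 values come from titration-series %Activity, taken as the 460/530nm ratio of CCF4 fluorescence (excitation 405nm). CellSensor HRE-bla ME-180 cells were treated 17 hours at 37 C with compound plus an EC50 level of CoCl2.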

[14] = target: Cytochrome P450 2C19 (Homo sapiens) (UniProt P33261); test: qHTS Assay for Inhibitors and Substrates of Cytochrome P450 2C19 (AID 899; active means well fitted curve in the direction sought with a large enough effect; an effect the other way counts as inactive or inconclusive; further: potency means the concentration at half of the fitted maximal effect; nearly all actives have a fitted effect of over 60% in size); settings: recombinant CYP2C19, luciferin-H EGE luminescence; series mostly up to 57.1 µM
Outline: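 Luminescence readout of luciferin formed from 10uM Luciferin-H EGE (KM level) by 5 nM CYP2C19 in 50mM KPO4. 60 min NADPH-driven reaction at 37C after 10 min compound preincubation; data scaled to 57uM ketoconazole inhibition.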

[15] = measured here: cell count channel max response
[16] = measured here: lipid channel max response

Chain of Cytochrome P450 1A2 (Homo sapiens) (P05177 whole entry, looked up): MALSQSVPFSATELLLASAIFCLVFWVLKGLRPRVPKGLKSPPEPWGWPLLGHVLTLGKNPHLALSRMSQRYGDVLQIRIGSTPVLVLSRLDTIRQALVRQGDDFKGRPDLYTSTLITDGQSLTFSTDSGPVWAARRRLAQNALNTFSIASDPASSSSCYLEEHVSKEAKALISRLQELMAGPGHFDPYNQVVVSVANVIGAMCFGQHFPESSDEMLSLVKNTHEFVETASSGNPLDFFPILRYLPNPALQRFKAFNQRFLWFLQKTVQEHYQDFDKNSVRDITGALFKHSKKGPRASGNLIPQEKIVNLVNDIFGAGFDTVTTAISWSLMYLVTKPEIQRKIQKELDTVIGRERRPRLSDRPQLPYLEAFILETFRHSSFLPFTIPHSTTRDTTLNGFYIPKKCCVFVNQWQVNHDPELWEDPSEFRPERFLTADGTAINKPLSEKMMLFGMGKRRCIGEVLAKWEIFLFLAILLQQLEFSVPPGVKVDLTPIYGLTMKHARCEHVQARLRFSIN
Chain of Glucocorticoid receptor (Homo sapiens) (P04150 whole entry, looked up, the tested form may be a part): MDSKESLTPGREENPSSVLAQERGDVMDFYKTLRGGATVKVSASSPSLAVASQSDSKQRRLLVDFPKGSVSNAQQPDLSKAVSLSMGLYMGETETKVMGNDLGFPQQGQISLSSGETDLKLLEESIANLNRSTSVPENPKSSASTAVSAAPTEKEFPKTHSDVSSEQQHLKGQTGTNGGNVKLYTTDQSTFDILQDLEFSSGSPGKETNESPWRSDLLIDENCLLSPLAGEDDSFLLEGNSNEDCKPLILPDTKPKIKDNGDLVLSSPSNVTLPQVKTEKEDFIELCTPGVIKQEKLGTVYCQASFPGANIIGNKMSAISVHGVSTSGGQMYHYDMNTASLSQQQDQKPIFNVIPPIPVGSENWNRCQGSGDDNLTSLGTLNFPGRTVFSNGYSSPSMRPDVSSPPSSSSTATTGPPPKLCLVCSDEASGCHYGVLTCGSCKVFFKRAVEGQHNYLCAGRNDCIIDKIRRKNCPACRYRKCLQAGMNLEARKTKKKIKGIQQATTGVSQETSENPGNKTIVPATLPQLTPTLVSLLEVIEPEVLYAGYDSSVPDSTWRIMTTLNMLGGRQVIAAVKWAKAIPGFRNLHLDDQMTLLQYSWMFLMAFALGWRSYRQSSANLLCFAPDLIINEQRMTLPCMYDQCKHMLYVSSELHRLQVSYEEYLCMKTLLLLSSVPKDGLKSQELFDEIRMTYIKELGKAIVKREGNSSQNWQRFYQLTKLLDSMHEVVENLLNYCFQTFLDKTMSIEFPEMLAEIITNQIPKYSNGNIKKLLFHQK
Chain of Lysosomal acid glucosylceramidase (Homo sapiens) (P04062 whole entry, looked up): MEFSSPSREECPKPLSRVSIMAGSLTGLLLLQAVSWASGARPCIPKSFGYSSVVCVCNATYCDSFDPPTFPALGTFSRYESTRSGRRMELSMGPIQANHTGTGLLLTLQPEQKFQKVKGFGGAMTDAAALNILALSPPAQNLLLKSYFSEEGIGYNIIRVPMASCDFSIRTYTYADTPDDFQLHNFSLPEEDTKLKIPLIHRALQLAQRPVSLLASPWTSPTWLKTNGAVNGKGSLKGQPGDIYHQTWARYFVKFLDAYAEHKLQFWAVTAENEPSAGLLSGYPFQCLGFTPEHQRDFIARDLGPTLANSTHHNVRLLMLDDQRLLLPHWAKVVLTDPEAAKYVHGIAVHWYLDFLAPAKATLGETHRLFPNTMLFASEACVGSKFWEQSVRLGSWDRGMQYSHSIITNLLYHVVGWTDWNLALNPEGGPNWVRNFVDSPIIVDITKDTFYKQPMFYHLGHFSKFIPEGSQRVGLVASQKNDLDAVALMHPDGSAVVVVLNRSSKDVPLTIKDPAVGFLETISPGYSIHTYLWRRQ
Chain of 3',5'-cyclic-AMP phosphodiesterase 4B (Homo sapiens) (Q07343 whole entry, looked up): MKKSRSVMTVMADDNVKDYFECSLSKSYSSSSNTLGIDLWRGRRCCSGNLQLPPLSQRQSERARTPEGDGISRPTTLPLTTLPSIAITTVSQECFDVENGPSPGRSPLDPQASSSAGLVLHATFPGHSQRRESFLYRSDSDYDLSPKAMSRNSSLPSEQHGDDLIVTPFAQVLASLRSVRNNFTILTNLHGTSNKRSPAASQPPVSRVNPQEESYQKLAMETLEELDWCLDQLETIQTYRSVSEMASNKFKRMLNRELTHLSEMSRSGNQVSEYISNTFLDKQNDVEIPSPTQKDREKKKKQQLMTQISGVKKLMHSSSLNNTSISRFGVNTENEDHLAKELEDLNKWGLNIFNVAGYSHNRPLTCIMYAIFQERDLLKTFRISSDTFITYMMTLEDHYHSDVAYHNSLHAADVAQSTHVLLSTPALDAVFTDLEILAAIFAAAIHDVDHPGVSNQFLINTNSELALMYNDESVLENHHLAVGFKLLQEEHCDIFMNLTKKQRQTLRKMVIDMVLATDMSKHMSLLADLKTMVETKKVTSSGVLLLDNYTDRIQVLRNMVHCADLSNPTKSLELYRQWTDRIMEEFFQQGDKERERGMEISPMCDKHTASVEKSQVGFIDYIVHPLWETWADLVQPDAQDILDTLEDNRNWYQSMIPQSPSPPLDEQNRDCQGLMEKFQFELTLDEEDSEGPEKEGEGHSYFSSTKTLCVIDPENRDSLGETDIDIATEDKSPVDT
Chain of Cytochrome P450 3A4 (Homo sapiens) (P08684 whole entry, looked up): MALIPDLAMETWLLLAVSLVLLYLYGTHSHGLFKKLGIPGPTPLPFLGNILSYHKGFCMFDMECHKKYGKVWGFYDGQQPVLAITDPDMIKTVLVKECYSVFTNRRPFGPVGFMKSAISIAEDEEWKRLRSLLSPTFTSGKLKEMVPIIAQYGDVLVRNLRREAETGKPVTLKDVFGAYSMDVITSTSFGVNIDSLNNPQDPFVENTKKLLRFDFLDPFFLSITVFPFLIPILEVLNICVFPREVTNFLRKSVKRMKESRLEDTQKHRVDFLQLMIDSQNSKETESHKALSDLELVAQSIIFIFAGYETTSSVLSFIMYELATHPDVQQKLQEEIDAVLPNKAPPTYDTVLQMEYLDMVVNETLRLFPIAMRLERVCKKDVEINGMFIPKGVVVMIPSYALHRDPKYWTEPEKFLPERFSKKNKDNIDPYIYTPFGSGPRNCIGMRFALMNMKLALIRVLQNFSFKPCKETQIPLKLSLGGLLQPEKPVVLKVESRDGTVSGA
Chain of Cytochrome P450 2C19 (Homo sapiens) (P33261 whole entry, looked up): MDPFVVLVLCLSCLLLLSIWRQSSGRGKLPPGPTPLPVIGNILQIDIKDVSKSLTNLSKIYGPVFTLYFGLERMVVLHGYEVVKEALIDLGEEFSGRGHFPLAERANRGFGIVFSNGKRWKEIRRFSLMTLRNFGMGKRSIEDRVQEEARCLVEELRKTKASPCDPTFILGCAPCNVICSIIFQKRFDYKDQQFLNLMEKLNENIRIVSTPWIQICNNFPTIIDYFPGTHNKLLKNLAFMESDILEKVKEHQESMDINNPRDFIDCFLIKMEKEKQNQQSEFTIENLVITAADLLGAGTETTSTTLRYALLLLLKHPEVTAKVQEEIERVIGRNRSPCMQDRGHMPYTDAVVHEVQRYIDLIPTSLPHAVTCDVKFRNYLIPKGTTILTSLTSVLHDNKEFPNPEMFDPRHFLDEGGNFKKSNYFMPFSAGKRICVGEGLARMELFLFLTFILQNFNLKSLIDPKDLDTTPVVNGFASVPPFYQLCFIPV

O=C(Nc1cccc(F)c1)N1CC[C@@]2(CCCN(C(=O)c3ccco3)C2)C1
-1.46%: max response [10, 16]
inactive: Potency [1] > 11.4 µM | activity change, negative = inhibition [2] 1.78% | activity change, negative = inhibition [4] -0.255% | activity, negative = inhibition [5] 8.88% | Potency [6] > 46 µM | outcome [7] | Potency [8] | Potency [9] | activity change, negative = inhibition [10] 0.339% | Potency [11]
-5.34%: max response [10, 15]
active: Potency [3] 25.1 µM

O=C(Nc1cccc(F)c1)N1CCCC2(CCN(S(=O)(=O)c3ccccc3)CC2)C1
inactive: Potency [1] > 11.4 µM | activity change, negative = inhibition [2] -9.39% | Potency [3] | activity change, negative = inhibition [4] -29.9% | activity, negative = inhibition [5] -7.25% | Potency [6] > 46 µM | outcome [7] | Potency [8] | Potency [9] | activity change, negative = inhibition [10] 1.65% | Potency [11]
17.3%: max response [10, 16]
13.8%: max response [10, 15]

COC(=O)N1CCC2(CC1)CCN(c1ccccc1)CC2
7.38%: max response [10, 16]
inactive: Potency [1] > 11.4 µM | activity change, negative = inhibition [2] 8.46% | Potency [3] | activity change, negative = inhibition [4] 7.28% | activity, negative = inhibition [5] 7.52% | Potency [6] > 46 µM | outcome [7] | Potency [8] | Potency [12] | activation [13] 0.0011% | activity change, negative = inhibition [10] 0.493% | Potency [11]
3.31%: max response [10, 15]

COCC(=O)N1CCC[C@@]2(CCN(Cc3ccc(C#N)cc3)C2)C1
inactive: Potency [1] > 11.4 µM | activity change, negative = inhibition [2] -13.6% | Potency [3] | activity change, negative = inhibition [4] 4.93% | activity, negative = inhibition [5] 5.14% | Potency [6] > 46 µM | outcome [7] | Potency [8] | Potency [9] | activity change, negative = inhibition [10] 5.07% | Potency [11]
15.9%: max response [10, 16]
7.03%: max response [10, 15]

O=C(c1ccco1)N1CCC2(CCCN(C(c3ccccc3)c3ccccc3)C2)CC1
inactive: Potency [1] > 11.4 µM | activity change, negative = inhibition [2] 26.1% | activity, negative = inhibition [5] 19.8% | Potency [6] > 46 µM | outcome [7] | Potency [8] | Potency [9] | activity change, negative = inhibition [10] 2.05% | Potency [11]
10.3%: max response [10, 15]
13.5%: max response [10, 16]
active: Potency [3] 15.8 µM | activity change, negative = inhibition [4] -80.8%

N#Cc1cccc(NC(=O)N2CC[C@@]3(CCCN(C(=O)c4ccncc4)C3)C2)c1
17.2%: max response [10, 15]
inactive: Potency [1] > 11.4 µM | activity change, negative = inhibition [2] -19.8% | Potency [3] | activity change, negative = inhibition [4] 1.61% | activity, negative = inhibition [5] 4.09% | Potency [6] > 46 µM | outcome [7] | Potency [8] | Potency [9] | activity change, negative = inhibition [10] 1.67% | Potency [11]
21.1%: max response [10, 16]

O=C(c1ccncc1)N1CCC[C@@]2(CCN(c3ccccn3)C2)C1
22.3%: max response [10, 16]
14.4%: max response [10, 15]
inactive: Potency [1] > 11.4 µM | activity change, negative = inhibition [2] -20.6% | activity change, negative = inhibition [4] 6.17% | activity, negative = inhibition [5] -0.0595% | Potency [6] > 46 µM | outcome [7] | Potency [8] | Potency [9] | activity change, negative = inhibition [10] 4.35% | Potency [11]
active: Potency [3] 20 µM | Potency [12] 7.94 µM | Potency [14] 6.31 µM

CS(=O)(=O)N1CCC[C@@]2(CCN(Cc3nccs3)C2)C1
inactive: Potency [1] > 11.4 µM | activity change, negative = inhibition [2] -5.88% | Potency [3] | activity change, negative = inhibition [4] 5.31% | activity, negative = inhibition [5] 4.77% | Potency [6] > 46 µM | outcome [7] | Potency [8] | Potency [9] | activity change, negative = inhibition [10] 7.12% | Potency [11]
20.5%: max response [10, 16]
9.38%: max response [10, 15]

CC(=O)N1CCC2(CCCN(C(=O)Nc3cccc(F)c3)C2)CC1
-12.4%: max response [10, 15]
-13.5%: max response [10, 16]
inactive: Potency [1] > 11.4 µM | activity change, negative = inhibition [2] -2.22% | Potency [3] | activity change, negative = inhibition [4] 13.9% | activity, negative = inhibition [5] -6.7% | Potency [6] > 46 µM | outcome [7] | Potency [8] | Potency [9] | activity change, negative = inhibition [10] -0.823% | Potency [11]

CC(C)NC(=O)N1CCC2(CC1)CCN(C(=O)c1cccc(F)c1)CC2
-8.2%: max response [10, 16]
inactive: Potency [1] > 11.4 µM | activity change, negative = inhibition [2] 10.6% | Potency [3] | activity change, negative = inhibition [4] 6.56% | activity, negative = inhibition [5] 7.13% | Potency [6] > 46 µM | outcome [7] | Potency [8] | Potency [12] | activity change, negative = inhibition [10] 1.61% | Potency [11]
active: Potency [9] 20 µM
-10.3%: max response [10, 15]

COC(=O)N1CCC2(CCCN(c3ccc(-c4ccccc4)cc3)C2)CC1
-21.4%: max response [10, 16]
active: Potency [3] 20 µM
11%: max response [10, 15]
inactive: Potency [1] > 11.4 µM | activity change, negative = inhibition [2] -0.311% | activity change, negative = inhibition [4] -18.6% | activity, negative = inhibition [5] 3.59% | Potency [6] > 46 µM | outcome [7] | Potency [8] | Potency [9] | activity change, negative = inhibition [10] -29.2% | Potency [11]

O=C(Nc1ccccc1)N1CC[C@@]2(CCCN(C(=O)c3cnccn3)C2)C1
12.8%: max response [10, 15]
inactive: Potency [1] > 11.4 µM | activity change, negative = inhibition [2] 6.39% | Potency [3] | activity change, negative = inhibition [4] 7.42% | activity, negative = inhibition [5] -0.789% | Potency [6] > 46 µM | outcome [7] | Potency [8] | Potency [9] | activity change, negative = inhibition [10] 1.67% | Potency [11]
16%: max response [10, 16]

COc1ccc(NC(=O)N2CCCC3(CCN(C(=O)c4csnn4)CC3)C2)cc1
inactive: Potency [1] > 11.4 µM | activity change, negative = inhibition [2] -1.51% | Potency [3] | activity change, negative = inhibition [4] -2.25% | activity, negative = inhibition [5] -9.13% | Potency [6] > 46 µM | outcome [7] | Potency [8] | Potency [9] | activity change, negative = inhibition [10] 6.81% | Potency [11]
22.4%: max response [10, 16]
11.2%: max response [10, 15]
